Hits are enriched below; roughly 3.3% of the tested compounds scored in any of these assays.
PRMT1 inh = blocks human protein arginine methyltransferase 1; inhibition, % at 2.79 µM; 370,000 tested, 1.3% active; AID 652257; recombinant PRMT1, activity-based probe fluorescence polarization;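 active = inhibition above about 21% made by adding two undisclosed values, limit read from the data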
MBD2 DNA inh = MBD2-methylated oligo binding inhibition; inhibition, % at 4.4 µM; AID 686964; 370,000 tested, 0.31% active; TR-FRET, MBD2 binding to methylated oligonucleotide; Q9UBB5; in the data active = inhibition above about 13%
Target sequence (Q9UBB5 whole entry, looked up): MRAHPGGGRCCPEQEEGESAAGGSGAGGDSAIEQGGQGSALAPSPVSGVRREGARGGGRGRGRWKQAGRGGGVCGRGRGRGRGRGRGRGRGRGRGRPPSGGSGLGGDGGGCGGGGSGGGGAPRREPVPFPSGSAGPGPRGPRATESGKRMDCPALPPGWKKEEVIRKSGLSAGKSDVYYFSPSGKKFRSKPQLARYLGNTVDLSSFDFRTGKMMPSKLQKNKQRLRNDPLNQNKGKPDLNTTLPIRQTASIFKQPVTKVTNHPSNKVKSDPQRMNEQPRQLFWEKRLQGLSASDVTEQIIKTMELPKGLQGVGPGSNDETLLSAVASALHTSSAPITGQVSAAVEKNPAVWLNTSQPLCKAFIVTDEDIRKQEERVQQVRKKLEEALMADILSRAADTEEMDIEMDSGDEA
UHRF1 binding = UHRF1 methyl-DNA binding inhibition. AID 687016. UHRF1 binding to methylated oligo, TR-FRET. 370,000 tested, 0.75% active. Q96T88. inhibition, % at 4.4 µM; in the data active = inhibition above about 21%;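 also: UHRF1 SRA domain binding a hemimethylated CpG hairpin DNA probe; 0% = median of test compound wells and 100% = reference inhibitor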
PfG6PD inh = PfG6PD (Plasmodium falciparum) enzyme inhibition | PfGluPho enzyme, NADPH resazurin-diaphorase fluorescence | AID 504690 | 350,000 tested, 0.78% active | inhibition, % at 20 µM;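 active = inhibition reaching at least a set limit at 20 µM in the primary screen, cut at about 59% in these data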;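 also: 0% = DMSO wells with substrate and 100% = DMSO wells lacking glucose-6-phosphate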
M18AAP inhibitor = blocks P. falciparum M18 aspartyl aminopeptidase | recombinant PfM18AAP, H-Glu-NHMec fluorogenic cleavage | inhibition, % at 7.35 µM | 290,000 tested, 1.2% active;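 active = inhibition above the campaign mean inhibition over all tested compounds plus 3 SD, cut at about 28% in these data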;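 also: 0% = plate median of test compound wells and 100% = 2 mM ZnCl2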
PRMT1 confirm = confirmation of human PRMT1 inhibitors; 3,300 tested, 42% active; shares compounds with PRMT1 inh; recombinant His-PRMT1, activity-based probe fluorescence polarization; inhibition, % at 2.79 µM; AID 687036;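 active = mean inhibition across replicates above the hit cutoff derived for the earlier primary screen, cut at about 22% in these data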
* = called active by the depositor; / = no result shown.

SMILES | PRMT1 inh | MBD2 DNA inh | UHRF1 binding | PfG6PD inh | M18AAP inhibitor | PRMT1 confirm
S=C(Nc1ccccc1)N1CCOCC1 | 2 | 2 | 1 | 3 | 2 | /
Cc1onc(-c2ccccc2)c1C(=O)N/N=C/c1cc(Br)c(O)c(Br)c1 | 0 | -3 | -3 | -4 | 2 | /
CC1(C)Cc2c(sc3ncn4nc(CCC(=O)O)c(=O)nc4c23)CO1 | 1 | -2 | 3 | 0 | 4 | /
COc1ccc(CCNC(=O)c2ccc(-c3ccc([N+](=O)[O-])cc3Cl)o2)cc1 | 28* | 0 | -6 | 31 | 8 | 1
O=C(O)C1C2C=CC(O2)C1C(=O)Nc1ccccc1C(F)(F)F (stereo not drawn) | 85* | -1 | -2 | 13 | -164 | 24*
COc1ccc(N2C(=O)CC(Sc3n[nH]c(-c4cccc(C)c4)n3)C2=O)cc1 (stereo not drawn) | 44* | 1 | 0 | 6 | -36 | 60*
Cc1ccc2sc(C)[n+](CCC(C)S(=O)(=O)[O-])c2c1 (stereo not drawn) | 57* | 4 | 4 | -14 | -5 | 31*
COc1ccc(S(=O)(=O)N2CCCCC2)cc1NS(=O)(=O)c1ccc(CNC(C)=O)cc1 | 0 | 2 | 3 | 10 | / | /
CC(C)N(C(N)=NC(=O)OCc1ccccc1)C(C)C | -4 | -3 | 4 | / | / | /
O=C1CC(Sc2ccc(Cl)cc2)C(=O)N1c1ccc2c(c1)OCCO2 (stereo not drawn) | 55* | -6 | -2 | 11 | -13 | 45*
CC1=C(C(=O)O)N2C(=O)C(NC(=O)c3nn(C)cc3[N+](=O)[O-])C2SC1 (stereo not drawn) | 33* | -1 | -4 | 53 | 15 | 44*
O=C1SC(SCc2ccccc2)=N/C1=C\c1ccco1 | 42* | 9 | 29* | -17 | 17 | 1
CN(C)C(=O)c1ccc(SC(=S)NCc2ccccc2)cc1 | 59* | -7 | 0 | / | / | 69*
COc1ccc(C2C(C(=O)c3cccs3)=C(O)C(=O)N2c2nncs2)cc1 (stereo not drawn) | 75* | -4 | -14 | -1 | 19 | 99*
O=C1CS/C(=C\S(=O)(=O)c2ccc(Cl)cc2)N1 | 32* | 0 | 4 | -39 | -20 | 22*
NS(=O)(=O)c1ccc(-c2ccc(/C=C3\SC(=S)N(C4CCS(=O)(=O)C4)C3=O)o2)cc1 (stereo not drawn) | 42* | 2 | 1 | 46 | 21 | -8
Cc1cc(NS(=O)(=O)c2ccc(NC(=O)CSc3nnc(-c4ccccn4)n3Cc3ccco3)cc2)nc(C)n1 | 2 | -2 | 4 | / | / | /
Cc1ccccc1CN1CCCCC(NC(=O)c2ccc(COc3ccccc3)cc2)C1=O (stereo not drawn) | 1 | 2 | 2 | / | / | /
CC1(C)CC(=O)C(C=Nc2cccnc2/N=C/C2=C(O)CC(C)(C)CC2=O)=C(O)C1 | 25* | -4 | -3 | 33 | 1 | -2
N#Cc1c(Cl)nc(N/N=C/c2ccccc2)c(Cl)c1Cl | 5 | 4 | 3 | -2 | 27 | /
N#Cc1c(-c2ccco2)nc(SCC(=O)Nc2cccc(Cl)c2)[nH]c1=O | 46* | 5 | 4 | -16 | -1 | 11
O=C(Cc1ccccc1)Nc1cccc(N2C(=O)C=CC2=O)c1 | 96* | 2 | 2 | 49 | -11 | 95*
CC1(C)CC2C1CCC1(O)CC2(C)CCC1N(O)c1ccc(C(=O)NCCO)cn1 (stereo not drawn) | 28* | 1 | 2 | 34 | / | -2
CCCCCCNC(=O)c1cc(-c2ccco2)nc2ccccc12 | 42* | 1 | 6 | 53 | -16 | 19
Cc1ccc(NC(=O)c2ccc(Cl)c(S(=O)(=O)N3CCc4ccccc43)c2)nc1 | 2 | 3 | 1 | 5 | / | /
SMILES | PRMT1 inh | MBD2 DNA inh | UHRF1 binding | PfG6PD inh | M18AAP inhibitor | PRMT1 confirm
CN(C)CCN(C(=O)c1ccc(S(=O)(=O)N2CCc3ccccc32)cc1)c1nc2ccc(F)cc2s1 | 50* | -9 | -2 | 9 | 1 | 1
Cc1cc(C)c(C#N)c(Cl)n1 | 1 | -5 | -1 | 4 | -3 | /
Cc1ccccc1NS(=O)(=O)c1ccc(F)cc1 | 4 | 10 | 17 | 0 | 0 | /
Cc1ccc(S(=O)(=O)C/N=C(/NC(=S)N(c2ccccc2)c2ccccc2)c2ccccc2)cc1 | 28* | -2 | -2 | 20 | -4 | 27*
CC(C)c1ccc(N2C(=O)/C(=C/N(C)C)SC2=S)cc1 | 26* | 3 | 0 | -44 | 3 | 20
C=CCN1C[C@H](COC(=O)c2ccc(C)c(C)c2)Oc2cccc(F)c2S1(=O)=O | -1 | -1 | -1 | / | / | /
COc1ccc(NC(=S)NNS(=O)(=O)c2ccc3ccccc3c2)c(OC)c1 | 27* | 3 | -1 | 44 | -3 | 13
COc1cc(/C=C2/C(C)=C(C#N)c3nc(N)c(C#N)c(C)c32)ccc1OCC(=O)O | 27* | -9 | -1 | 5 | 15 | 9
Cc1cc(NS(=O)(=O)c2ccc(NC(=O)/C=C/c3ccc(C)o3)cc2)nc(C)n1 | 55* | 1 | 4 | 39 | -14 | 54*
COC(=O)c1ccc2nc(-c3ccco3)c(Cc3ccccc3OC)n2c1 | 44* | 16* | 26* | / | / | 28*
O=C(NCc1n[nH]c(=S)n1-c1cccc(C(F)(F)F)c1)c1ccc(S(=O)(=O)N2CCCC2)cc1 | 9 | -5 | 2 | 33 | 27 | /
CC(C)(C)c1ccc(-c2nnc3n2N=C(c2ccc4ccccc4c2)CS3)cc1 | 6 | 9 | 4 | / | / | /
CN(C)c1ccc(/C=N/NC(=O)CCCO)cc1 | 4 | 0 | 4 | -2 | 2 | /
CCCCn1c(N)c(N(CC)C(=O)c2ccccc2F)c(=O)[nH]c1=O | -2 | 2 | 3 | 6 | -7 | /
COC(=O)[C@]12C[C@H](CC(=O)N3CCSCC3)C(=O)N(Cc3ccccc3)C1=C[C@H](C1CCCC1)O[C@@H]2C | 0 | 1 | 2 | / | / | /
Cc1ccc(Cc2c(C3CCCCC3)nc3ccc(Br)cn23)cc1 | 1 | 7 | 15 | / | / | /
CC1=C(C(=O)O)N2C(=O)C(NC(=O)c3nn(C)c(C)c3Cl)C2SC1 (stereo not drawn) | 29* | -3 | 2 | 40 | 20 | 38*
CCCN=C1N(CC)C[C@@H]2[C@@H]3C(=O)N(Cc4ccccc4)C(=O)[C@@H]3[C@](Cc3ccccc3)(C(=O)OC)N12 | -2 | 2 | 0 | 18 | / | /
NC(=O)c1ccc(SCC(=O)OCC(=O)NCc2ccco2)c([N+](=O)[O-])c1 | 26* | -1 | 0 | 12 | / | 2
Cc1ccc2cc(CN(Cc3ccco3)C(=O)c3cccs3)c(=O)[nH]c2c1 | 30* | 0 | 3 | 7 | -4 | 2
C/C(=N\NC(=O)c1ccc(Cn2cc(Br)cn2)o1)c1ccc(NC(=O)c2ccoc2C)cc1 | 6 | 3 | 1 | 22 | -7 | /
CCn1c(Cl)c(C=O)s/c1=N\S(=O)(=O)c1ccccc1 | 49* | -4 | 1 | 31 | -39 | 27*
CC(C)c1ccccc1NC(=O)CCc1nc2ccccc2s1 | 32* | -2 | -6 | 32 | 30* | 16

Compound activity from PubChem.
